Values joined by “and” are separate entries in the source; they are usually repeats but may differ in a detail not shown here. Identical values can stand only once. Among all 5,500 compounds or so, about 2,000 (36%) were called active. Not shown: some 18% with an inconclusive outcome. Rule as the data show it: active = normalized growth mostly below about 0.91 (no sharp cut-off); inconclusive = no clear call, values can overlap the other calls; inactive = mostly above about 0.92. The list shows a part of the results.
Experiment: chemical genetic growth profiling, strain panel (AID 1159580);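 also: tested at 20 µM; growth read once vehicle control cultures reached saturation at 30 °C; 1 = growth at the plate median or of vehicle wells; lower values mean less growth of the strain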
Details: S. cerevisiae deletion strains, growth OD

Measured: normalized growth

CN(C)N=Nc1nc[nH]c1C(N)=O
inactive: locus YAL013W, strain DEP1, active compounds read low 1.01 | locus YAL021C, strain ccr4, active compounds read low 0.968 | locus YAL026C, strain drs2, active compounds read low 1 | locus YAL030W, strain snc1, active compounds read low 0.976 | locus YBL061C, strain skt5, active compounds read low 0.976 | locus YBR009C, strain hhf1, active compounds read low 1.02 | locus YBR021W, strain FUR4, active compounds read low 1.02 | locus YBR023C, strain chs3, active compounds read low 0.982 | locus YBR171W, strain sec66, active compounds read low 0.969 | locus YBR229C, strain ROT2, active compounds read low 1.01 | locus YBR231C, strain swc5, active compounds read low 0.985 | locus YBR279W, strain paf1, active compounds read low 0.966 | locus YCL011C, strain gbp2, active compounds read low 0.953 | locus YCL016C, strain dcc1, active compounds read low 0.957 | locus YCL029C, strain bik1, active compounds read low 1 | locus YCL061C, strain MRC1, active compounds read low 0.992 | locus YCL069W, strain vba3, active compounds read low 0.984 | locus YCR088W, strain abp1, active compounds read low 0.968 | locus YDL005C, strain med2, active compounds read low 0.965 | locus YDL035C, strain GPR1, active compounds read low 1.02 | locus YDL040C, strain nat1, active compounds read low 0.979 | locus YDL074C, strain BRE1, active compounds read low 1.01 | locus YDL101C, strain DUN1, active compounds read low 1.01 | locus YDL134C, strain PPH21, active compounds read low 1.02 | locus YDL185W, strain tfp1, active compounds read low 0.997 | locus YDL192W, strain arf1, active compounds read low 0.996 | locus YDR001C, strain nth1, active compounds read low 0.975 | locus YDR069C, strain doa4, active compounds read low 0.976 | locus YDR101C, strain arx1, active compounds read low 1.01 | locus YDR137W, strain rgp1, active compounds read low 0.975 | locus YDR150W, strain NUM1, active compounds read low 1.01 | locus YDR159W, strain sac3, active compounds read low 1.02 | locus YDR162C, strain NBP2, active compounds read low 1.03 | locus YDR195W, strain ref2 1.01 | locus YDR297W, strain sur2, active compounds read low 0.966 | locus YDR318W, strain mcm21, active compounds read low 1 | locus YDR334W, strain swr1, active compounds read low 0.949 | locus YDR335W, strain msn5, active compounds read low 0.965 | locus YDR388W, active compounds read low 0.992 | locus YDR392W, strain spt3, active compounds read low 0.918 | locus YDR502C, strain sam2, active compounds read low 1.01 | locus YEL003W, strain gim4, active compounds read low 0.977 | locus YEL037C, strain rad23, active compounds read low 0.985 | locus YEL061C, strain CIN8 (second series), active compounds read low 0.98 | locus YEL061C, strain CIN8, active compounds read low 1.01 | locus YER015W, strain faa2, active compounds read low 0.981 | locus YER016W, strain bim1, active compounds read low 0.98 | locus YER110C, active compounds read low 0.995 | locus YER111C, strain swi4, active compounds read low 0.987 | locus YER155C, strain BEM2 (second series), active compounds read low 0.998 | locus YER155C, strain BEM2, active compounds read low 1 | locus YER167W, strain BCK2, active compounds read low 1.02 | locus YFR010W, strain ubp6, active compounds read low 0.987 | locus YGL078C, strain dbp3, active compounds read low 0.999 | locus YGL086W, strain mad1, active compounds read low 1.01 | locus YGL167C, strain pmr1, active compounds read low 0.981 | locus YGL173C, strain kem1, active compounds read low 0.961 | locus YGL227W, strain vid30, active compounds read low 0.979 | locus YGL240W, strain doc1, active compounds read low 0.951 | locus YGL248W, strain PDE1, active compounds read low 1.01 | locus YGL253W, strain hxk2, active compounds read low 0.953 | locus YGR078C, strain PAC10, active compounds read low 1 | locus YGR135W, strain pre9, active compounds read low 1 | locus YGR252W, strain gcn5, active compounds read low 1.05 | locus YHR013C, strain ard1, active compounds read low 0.965 | locus YHR027C, strain rpn1, active compounds read low 0.967 | locus YHR030C, strain SLT2, active compounds read low 1.01 | locus YHR079C, strain IRE1 (second series), active compounds read low 1 | locus YHR079C, strain IRE1, active compounds read low 1.02 | locus YHR094C, strain hxt1, active compounds read low 0.999 | locus YHR129C, strain ARP1, active compounds read low 1.01 | locus YHR142W, strain chs7, active compounds read low 0.926 | locus YHR200W, strain rpn10, active compounds read low 1.01 | locus YIL066C, strain RNR3, active compounds read low 1.01 | locus YIL073C, strain SPO22, active compounds read low 1.02 | locus YIL125W, strain kgd1, active compounds read low 0.995 | locus YIR030C, strain dcg1, active compounds read low 1.01 | locus YJL092W, strain hpr5, active compounds read low 0.984 | locus YJL095W, strain BCK1 (second series), active compounds read low 0.966 | locus YJL095W, strain BCK1, active compounds read low 1.01 and 1.03 | locus YJL115W, strain asf1, active compounds read low 0.968 | locus YJL129C, strain trk1, active compounds read low 0.958 | locus YJL134W, strain LCB3, active compounds read low 1 | locus YJL154C, strain vps35, active compounds read low 0.954 | locus YJL164C, strain tpk1, active compounds read low 0.989 | locus YJL166W, strain qcr8, active compounds read low 0.936 | locus YJL168C, strain set2, active compounds read low 1.01 | locus YJL187C, strain SWE1 (second series), active compounds read low 1.02 | locus YJL187C, strain SWE1, active compounds read low 0.993 | locus YJR043C, strain POL32, active compounds read low 1.03 | locus YJR066W, strain TOR1, active compounds read low 1 | locus YJR075W, strain HOC1, active compounds read low 1.01 | locus YKL009W, strain mrt4, active compounds read low 1 | locus YKL068W, active compounds read low 0.997 | locus YKL085W, strain MDH1 (second series), active compounds read low 0.999 | locus YKL085W, strain MDH1, active compounds read low 0.999 | locus YKL160W, strain elf1, active compounds read low 0.931 | locus YKR001C, strain vps1, active compounds read low 1 | locus YKR026C, strain gcn3, active compounds read low 0.975 | locus YKR091W, strain srl3, active compounds read low 0.97 | locus YLL001W, strain dnm1, active compounds read low 0.916 | locus YLL026W, active compounds read low 0.987 | locus YLL041C, strain sdh2, active compounds read low 0.987 | locus YLR027C, strain aat2, active compounds read low 0.991 | locus YLR039C, strain RIC1, active compounds read low 1.04 | locus YLR058C, strain SHM2, active compounds read low 1.02 | locus YLR102C, strain apc9, active compounds read low 0.999 | locus YLR113W, strain HOG1, active compounds read low 1.06 | locus YLR221C, strain rsa3, active compounds read low 0.956 | locus YLR258W, strain gsy2, active compounds read low 0.979 | locus YLR262C, strain YPT6 (second series), active compounds read low 0.97 | locus YLR262C, strain YPT6, active compounds read low 1.02 | locus YLR268W, strain sec22, active compounds read low 1.01 | locus YLR320W, strain mms22, active compounds read low 0.941 | locus YLR330W, strain CHS5, active compounds read low 1.01 | locus YLR342W, strain FKS1 (second series), active compounds read low 1.01 | locus YLR342W, strain FKS1, active compounds read low 0.974 | locus YLR357W, strain rsc2, active compounds read low 0.965 | locus YLR370C, strain arc18, active compounds read low 0.973 | locus YLR371W, strain rom2, active compounds read low 1 | locus YLR384C, strain iki3, active compounds read low 0.985 | locus YLR418C, strain cdc73, active compounds read low 1.03 | locus YML016C, strain PPZ1, active compounds read low 1.01 | locus YML032C, strain rad52, active compounds read low 0.993 | locus YML120C, strain ndi1, active compounds read low 0.925 | locus YML124C, strain tub3, active compounds read low 1 | locus YMR058W, strain fet3, active compounds read low 0.979 | locus YMR078C, strain ctf18, active compounds read low 0.999 | locus YMR125W, strain sto1, active compounds read low 0.935 | locus YMR129W, active compounds read low 0.992 | locus YMR205C, strain PFK2, active compounds read low 0.927 | locus YMR223W, strain ubp8, active compounds read low 0.988 | locus YMR231W, strain pep5, active compounds read low 0.993 | locus YMR263W, strain SAP30, active compounds read low 1.02 | locus YMR307W, strain GAS1, active compounds read low 1.07 | locus YNL067W, strain RPL9B, active compounds read low 1.01 | locus YNL071W, strain lat1, active compounds read low 0.986 | locus YNL153C, strain GIM3, active compounds read low 1 | locus YNL183C, strain NPR1, active compounds read low 0.986 | locus YNL209W, strain ssb2, active compounds read low 0.976 | locus YNL233W, strain BNI4, active compounds read low 1 | locus YNL248C, strain rpa49, active compounds read low 0.968 | locus YNL250W, strain rad50, active compounds read low 0.979 | locus YNL271C, strain bni1, active compounds read low 0.995 | locus YNL298W, strain CLA4, active compounds read low 0.999 | locus YNL307C, strain MCK1, active compounds read low 0.996 | locus YNL322C, strain KRE1 (second series), active compounds read low 0.974 | locus YNL322C, strain KRE1, active compounds read low 1.01 | locus YNR049C, strain mso1, active compounds read low 0.967 | locus YNR052C, strain pop2, active compounds read low 1 | locus YOL006C, strain TOP1, active compounds read low 1.06 | locus YOL012C, strain htz1 0.752 | locus YOL147C, strain pex11, active compounds read low 0.998 | locus YOR001W, strain rrp6, active compounds read low 1.01 | locus YOR061W, strain CKA2, active compounds read low 1.01 | locus YOR069W, strain VPS5, active compounds read low 1 | locus YOR070C, strain gyp1, active compounds read low 0.993 | locus YOR080W, strain dia2, active compounds read low 0.973 | locus YOR083W, strain WHI5, active compounds read low 0.936 | locus YOR106W, strain vam3, active compounds read low 0.932 | locus YOR136W, strain idh2, active compounds read low 1.01 | locus YOR144C, strain elg1, active compounds read low 1.01 | locus YOR184W, strain ser1, active compounds read low 1.01 | locus YOR231W, strain MKK1, active compounds read low 1.02 | locus YOR265W, strain rbl2, active compounds read low 0.977 | locus YOR270C, strain vph1, active compounds read low 0.988 | locus YOR290C, strain snf2, active compounds read low 0.943 | locus YOR316C, strain cot1, active compounds read low 0.997 | locus YPL051W, strain arl3, active compounds read low 0.973 | locus YPL055C, strain LGE1, active compounds read low 1.02 | locus YPL078C, strain atp4, active compounds read low 0.928 | locus YPL106C, strain sse1, active compounds read low 0.942 | locus YPL240C, strain hsp82, active compounds read low 1 | locus YPL241C, strain CIN2, active compounds read low 1.01 | locus YPL256C, strain CLN2, active compounds read low 1.04 | locus YPR119W, strain clb2, active compounds read low 0.995 | locus YPR141C, strain kar3, active compounds read low 0.987 | locus YPR163C, strain tif3, active compounds read low 1 | locus YPR167C, strain met16, active compounds read low 1 | strain wtn01, active compounds read low 0.995

— PubChem BioAssay AID1159580 (chemical genetic matrix, 2015)
